We go through 23 molecules from PubChem BioAssay AID1917 (Vanderbilt High Throughput Screening Facility, 2009).

Among all 3,000 compounds or so, about 1,600 (53%) were called active. Another 10% or so got no clear call; they are omitted. The set was probably picked from earlier hits. Not all results are given here. Unmarked numbers belong to inactive results.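 Rule for the calls: active = Flux at 10 µM at least 3 SD below or above vehicle control mean in one or both replicates; inconclusive = no clear call, values can overlap the other calls; inactive = the rest.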

Chain of ATP-sensitive inward rectifier potassium channel 1 (Homo sapiens) (P48048 whole entry, looked up): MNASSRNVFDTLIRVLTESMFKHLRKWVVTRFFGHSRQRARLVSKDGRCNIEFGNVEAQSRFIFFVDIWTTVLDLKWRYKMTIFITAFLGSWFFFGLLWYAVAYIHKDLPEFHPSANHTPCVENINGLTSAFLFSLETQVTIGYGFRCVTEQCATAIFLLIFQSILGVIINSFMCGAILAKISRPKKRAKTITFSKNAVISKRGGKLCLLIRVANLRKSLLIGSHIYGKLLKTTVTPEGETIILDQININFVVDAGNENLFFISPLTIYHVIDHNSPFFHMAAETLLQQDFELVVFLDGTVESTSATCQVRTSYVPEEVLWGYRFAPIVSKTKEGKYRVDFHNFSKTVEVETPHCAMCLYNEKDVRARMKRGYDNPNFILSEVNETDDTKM

This experiment has as its target ATP-sensitive inward rectifier potassium channel 1 (Homo sapiens) (UniProt P48048). Kind of experiment: ROMK channel modulator hit retest, confirmation, cell-based, thallium flux, duplicate, resupplied hits (AID 1917). The following applies: fluorescence ratio, at 10 µM, stronger effect = lower value.
Take `Cc1cccc(Oc2c([N+](=O)[O-])c(=O)n(C)c3ccccc23)c1`: the normalized thallium flux (F/F0 slope) is 0.063 (active).
Regarding `CCCCCCCCCCOC(=O)C[N+](C)(C)CC1CCCCC1O` (stereo not drawn), the normalized thallium flux (F/F0 slope) was 0.0597 (active).
The value for `COc1ccc(-c2[nH]ncc2CN(C)Cc2c(C)n[nH]c2C)c(OC)c1` was 0.0773; that for `CC1CCCN(S(=O)(=O)c2ccc(N(C(=O)c3cnccn3)C(C(=O)NC3CCCCC3)c3cccs3)cc2)C1` (stereo not drawn) was 0.0633 (active).
On to `COc1ccccc1N1CCN(CCCCOc2ccc(F)cc2)CC1`, for which the normalized thallium flux (F/F0 slope) is 0.0581 (active).
For `O=C(CN1C(=O)NC(Cc2ccccc2)(Cc2ccccc2)C1=O)NCC1CCCCC1` the value was 0.056 (active); for `CCCS(=O)(=O)N1CCC(C(=O)NCCCN(C)Cc2ccccc2)CC1`, 0.0759.
For the molecule `O=C(Cc1ccccc1Cl)N1CCN(c2ccccn2)CC1`, the normalized thallium flux (F/F0 slope) was 0.0716.
The value for `O=C(CN1CCOCC1)N/N=C/c1ccc(-c2ccc(Br)cc2)o1` was 0.0674 (active).
For `CC1(C)CCSC(/C=C/c2ccccc2)=N1` the value was 0.0442 (active); for `CCOC(=O)N/N=C1\CC(C)S(=O)(=O)c2ccc(Cl)cc21` (stereo not drawn), 0.0738.
As to `O=C(NCCc1ccc2c(c1)OCCO2)c1cc2ccccc2o1`, the normalized thallium flux (F/F0 slope) is 0.0628 (active).
For `CNC(=O)/C(C#N)=C/c1c(F)cccc1Cl` the value was 0.0423 (active).
Consider `Cc1cc2cc(CN(Cc3cccs3)Cc3nnnn3CC3CCCO3)c(=O)[nH]c2cc1C` (stereo not drawn), for which the normalized thallium flux (F/F0 slope) is 0.0575 (active).
For `Cc1cccc2cc(CN(Cc3nnnn3Cc3ccccc3)C3CCCC3)c(=O)[nH]c12` the value was 0.055 (active).
For `O=C1COc2ccc(NC(=O)N3CCN(c4ccc(F)cc4)CC3)cc2N1` the value was 0.0765; for `O=C(/C=C/c1ccc(Cl)cc1Cl)c1cccnc1`, 0.0511 (active).
The value for `O=C(Cc1ccc(Br)cc1)N1CCN(c2ccccn2)CC1` was 0.0628 (active); that for `CN1CCN(c2ccc(S(=O)(=O)N3CCCCC3)cc2NC(=O)Cc2ccccc2F)CC1` was 0.0614 (active).
With `CCn1c(/C=C/Nc2ccccc2)[n+](CC)c2ccc(C(=O)OCC(F)(F)F)cc21`, the normalized thallium flux (F/F0 slope) was 0.0522 (active).
The value for `N#C/C(=C/c1cccc([N+](=O)[O-])c1)c1nnc2n1CCCCC2` was 0.0362 (active); that for `CCCC(c1nnnn1C(C)(C)C)N1CCN(Cc2ccccc2)CC1` (stereo not drawn) was 0.0716; that for `CCOC(=O)c1c(NC(=O)CCl)sc(C(=O)N(CC)CC)c1C` was 0.0722.
